Source: PubChem
CHT inh – inhibits the human high affinity choline transporter. hit rate 0.86% among 310,000. CHT-expressing cells, membrane potential dye, choline response; hits give low values. Q9GZV3. B-score at 10 µM. AID 488975;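 active = B-score over 3 SD under the library average, and starting fluorescence ratio not unusually high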;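 also: choline stimulus applied at its EC90 after an EC20 pre-addition; B-score computed on integrated fluorescence ratio after choline addition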
Target sequence (Q9GZV3 whole entry, looked up): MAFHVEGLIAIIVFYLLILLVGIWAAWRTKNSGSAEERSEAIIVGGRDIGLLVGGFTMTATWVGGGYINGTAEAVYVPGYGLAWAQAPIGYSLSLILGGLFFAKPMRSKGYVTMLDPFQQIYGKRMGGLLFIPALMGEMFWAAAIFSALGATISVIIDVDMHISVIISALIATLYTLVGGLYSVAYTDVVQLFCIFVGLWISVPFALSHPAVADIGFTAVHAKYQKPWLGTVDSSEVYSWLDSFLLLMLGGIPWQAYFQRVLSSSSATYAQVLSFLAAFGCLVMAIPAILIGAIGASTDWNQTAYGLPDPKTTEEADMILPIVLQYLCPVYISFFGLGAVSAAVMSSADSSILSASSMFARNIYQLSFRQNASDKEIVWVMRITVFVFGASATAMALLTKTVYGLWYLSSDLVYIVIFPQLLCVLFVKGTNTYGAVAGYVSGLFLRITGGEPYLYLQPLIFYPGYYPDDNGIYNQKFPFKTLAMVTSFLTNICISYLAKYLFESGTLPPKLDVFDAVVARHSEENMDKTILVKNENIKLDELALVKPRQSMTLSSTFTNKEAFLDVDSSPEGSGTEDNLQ
NALP1 inh – NALP1 inhibition | S. cerevisiae NALP1/ASC/caspase-1 growth, X-gal OD620, 72 h | inhibition, % at 10 µM | hit rate 0.61% among 280,000; in the data active = inhibition mostly above about 24%, no sharp cut-off; inactive = mostly below about 32%
SUMO Mot1 rescue – blocks SUMOylation pathway, rescuing yeast Mot1-301 growth; S. cerevisiae Mot1-301 growth rescue, ATP luminescence, 38.5C; percent above DMSO median, 100 means doubled; growth rescue, % at 18.8 µM; AID 2716; hit rate 1% among 320,000;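 active = every valid replicate shows activation above 250% relative to neutral control wells; inactive = the rest, any valid replicate at or below 250%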;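 also: OY570 slx delta 5 strain wells were the positive control but not used for scaling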
CHT allo act – allosteric activators of human choline transporter CHT | Q9GZV3 | CHT-expressing cells, membrane potential dye, choline EC20; hits give high values; LV-AA mutant CHT in HEK293 cells | B-score at 10 µM | hit rate 0.49% among 310,000;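 active = initial fluorescence not abnormally high and integrated response B-score, plate-corrected, over 3 SD above library mean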
NLRP3 yeast inh – blocks the NALP3 inflammasome reconstituted in yeast; Yeast reconstituted NLRP3/ASC/caspase-1, beta-gal luminescence, 24 h; inhibition, % at 10 µM; AID 2825; hit rate 0.39% among 330,000;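 active = inhibition of 50% or more; inactive = inhibition below 50%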;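 also: plate controls were induced DMSO wells for no effect and uninduced yeast grown without galactose for full effect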
Bfl-1 A1 inh – inhibitors of the anti-apoptotic protein A1, read as caspase activation. caspase activation, % (concentration not given with the values). MEF A1-2A-BIM cells, Caspase-Glo 3/7 luminescence, 3 h; percent of clofoctol response, vehicle zero. hit rate 0.066% among 330,000. AID 2462;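 active = over half of replicate activation scores above 10%, or exactly half above 10 with the replicate mean above 10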
* = called active by the depositor; i = inactive; · = not tested or not shown; ! = not confirmed by another sample. The list is not random: actives were taken first. Their share in the collection is about 3%.

SMILES	CHT inh	NALP1 inh	SUMO Mot1 rescue	CHT allo act	NLRP3 yeast inh	Bfl-1 A1 inh
Cc1ccc(S(=O)(=O)N2CCCCC2CCNC(=O)C(=O)NCC2CCCO2)cc1 (centres undefined)	i	·	4	i	14	0
CCc1nc(Nc2ccccc2F)c2oc3ccccc3c2n1	i	4	1	i	5	-1
COc1ccc(-c2cc(C(=O)O)c3c(C)nn(-c4ccccn4)c3n2)cc1	i	-3	10	i	13	0
O=C(NC(=S)N1CCCCC1)c1cccnc1	i	-6	344*	i	0	1
COc1ccc(CNC(=O)C2CCCN(Cc3nc(-c4cccc(C)c4)oc3C)C2)cc1 (centres undefined)	i	28*	5	i	16	0
O=C(CCSc1ccccc1)Nc1ccc(S(=O)(=O)Nc2ncccn2)cc1	i	-11	-2	i	12	-3
CC1=C(C(=O)OCc2ccccc2)C(c2ccccc2OS(=O)(=O)c2ccc(C)cc2)NC(=O)N1CCCC(=O)O (centres undefined)	i	·	1	i	16	1
CC1CN(c2oc(-c3ccccc3Cl)nc2C#N)CC(C)O1 (centres undefined)	i	8	0	i	15	1
O=C(CCn1c(=O)[nH]c2ccsc2c1=O)NCc1ccc(F)cc1	i	-12	451*	i	1	0
COc1ccccc1CNC(=O)C(=O)NCC1CCCN1S(=O)(=O)c1cccs1 (centres undefined)	i	·	290	i	13	1
COc1ccc(C(CNC(=O)c2cccc(S(=O)(=O)Nc3cccc(C)c3)c2)N2CCOCC2)cc1 (centres undefined)	i	·	-4	i	12	0
CCCc1cc(=O)oc2c(CN(CC)CC)c(O)c(Cl)cc12	i	35*	17	i	12	0
O=S(=O)(Nc1ccon1)c1ccc(F)c(F)c1	i	4	22	i	17	-1
COc1ccc(OCC2CCNCC2)cc1	i	19	362	i	16	0
CC(C#N)(Cc1ccccc1)Nc1ccccc1 (centres undefined)	i	·	-17	i	0	-1
Cc1nc2cc(NC(=O)NCCCO)ccc2o1	i	29*	5	i	4	1
Cc1noc(C)c1COC(=O)c1cccc(S(=O)(=O)N2CCCCCC2)c1	i	-5	172	i	13	0
O=C(NCCc1ccc([N+](=O)[O-])cc1)c1ccccc1	i	34*	-16	i	2	0
N#Cc1ccccc1CSc1nnc(Cc2ccccc2)o1	i	11	348*	i	13	0
CCNC(=O)Oc1ccc[nH]c1=O	i	37*	8	i	36	1
Cc1cc(C)c(OCC(=O)N2CC=C(c3ccccc3)CC2)c(C)c1	i	14	-3	i	9	1
COc1cc2c(cc1OC)C(c1ccc([N+](=O)[O-])cc1)N(C(C)=O)CC2 (centres undefined)	i	6	-5	i	11	0
C=CCOc1ccc(/C=C2\SC(=S)N(NS(=O)(=O)c3ccccc3)C2=O)cc1	-6.2*	-14	-13	i	11	0
COc1ccc(CCNCc2ccc(OCC(=O)N3CCCCC3)c(OC)c2)cc1OC	i	34*	-4	i	-3	-1
Cc1c(C)n(CC(O)CN2CCCCC2)c2ccccc12 (centres undefined)	i	13	·	i	11	1
SMILES	CHT inh	NALP1 inh	SUMO Mot1 rescue	CHT allo act	NLRP3 yeast inh	Bfl-1 A1 inh
Cc1cc(C)n(CC(=O)NNC(=O)COc2ccc(Br)cc2F)n1	·	·	14	·	-13	-1
Cc1ccc(C)c(OCC(=O)NNC(=O)CSC(=S)N2CCCC2)c1	i	·	332*	i	1	1
CCC(=O)Nc1ccc(NC(=O)c2cc3ccccc3o2)c(OC)c1	i	22	13	i	26	-6
OCC1OC(n2cnc3c(NCCc4ccccc4)ncnc32)C(O)C1O (centres undefined)	i	·	317*	i	23	-1
Cc1ccc(C)c(Cn2c(CN(C)Cc3ccccc3)nc3c2c(=O)n(C)c(=O)n3C)c1	i	40*	40	i	0	0
C[C@@]12C(=O)Nc3ccc(F)cc3C(=O)N1[C@H]1c3cc(Br)ccc3OC[C@@H]1[C@@H]2c1ccccc1	·	·	349*	·	21	0
Cc1nc2c(Br)c3nc(C(F)(F)F)[nH]c3c(Br)c2[nH]1	i	48*	142	i	7	0
O=C(O)CC(NC(=O)CC(c1ccccc1)c1ccccc1)c1cccc([N+](=O)[O-])c1 (centres undefined)	i	-9	5	i	-10	1
C=CCC1NS(=O)(=O)OC(CCc2ccccc2)C1O (centres undefined)	i	6	4	i	8	3
COc1cc(-c2nnc(SCC(=O)c3ccc(C)cc3)o2)cc(OC)c1OC	i	32	4	i	8	0
O=C(OCC(=O)N1CCCC1=O)c1nc(Cl)c(Cl)c(Cl)c1Cl	-5*	7	-5	i	1	1
CC(=O)Nc1ccc(S(=O)(=O)Nc2ccc(C(=O)NCC(=O)O)cc2)cc1	i	-14	349*	i	9	0
Cc1c[nH]c2cccc(OCC(CNC(C)(C)C)OC(=O)c3ccccc3)c12 (centres undefined)	-11*	19	-15	i	-2	0
CCCn1cc2c(c1-c1ccc(C)cc1)c(=O)n(C)c(=O)n2C	i	5	736	i	16	0
COc1ccc(Cn2nnnc2CN2CCc3ccccc3C2)cc1	i	27*	-3	i	14	-1
O=C(COC(=O)c1ccccc1C(=O)c1ccc(Cl)c([N+](=O)[O-])c1)NC1CCCCCC1	i	36*	-9	i	-3	1
CN(C)c1ccc(/C=C(\C#N)C(=O)c2ccccc2)cc1	i	37*	-11	i	·	0
COc1ccccc1NC1=C(N2CCCCC2)C(=O)c2ccccc2C1=O	i	80*	13	i	41	0
O=C(c1cc2cc(Cl)ccc2o1)N1CCCC1	i	35*	21	i	49	-1
c1ccc(-c2ccccc2OCCCCn2ccnc2)cc1	i	8	7	i	20	-1
O=C(Nc1ccccc1N1CCCCC1)C1CCN(C(=O)c2ccc(Cl)cc2)CC1	i	·	-3	i	10	0
Cc1ccc(NC(=O)COC(=O)c2ccc(-n3cccn3)cc2)cc1C	·	·	·	·	-4	·
O=C(c1ccc(C(F)(F)F)cc1)C1CCCN(C(=O)CCc2cnccn2)C1 (centres undefined)	i	38*	-9	i	11	0
